The values below come from ChEMBL document CHEMBL3988442, “University of Dundee, Small-Polar-MMV Screening Library” (2021).

Set-up in all cases: scale not given: direction of the effect not stated beside the values
Test [1] has as its target Protein translocase subunit SecA (Escherichia coli (strain K12)) (UniProt P10408). The test is described as follows: Assay to Identify E. coli SecA ATPase Inhibitors. In kind it is functional. The note with it: 30 µM.
Test [2] concerns the target T1, Ubiquitin-activating enzyme e1, putative (Leishmania donovani (strain BPK282A1)) (UniProt E9BSI1).
T1 sequence (whole entry): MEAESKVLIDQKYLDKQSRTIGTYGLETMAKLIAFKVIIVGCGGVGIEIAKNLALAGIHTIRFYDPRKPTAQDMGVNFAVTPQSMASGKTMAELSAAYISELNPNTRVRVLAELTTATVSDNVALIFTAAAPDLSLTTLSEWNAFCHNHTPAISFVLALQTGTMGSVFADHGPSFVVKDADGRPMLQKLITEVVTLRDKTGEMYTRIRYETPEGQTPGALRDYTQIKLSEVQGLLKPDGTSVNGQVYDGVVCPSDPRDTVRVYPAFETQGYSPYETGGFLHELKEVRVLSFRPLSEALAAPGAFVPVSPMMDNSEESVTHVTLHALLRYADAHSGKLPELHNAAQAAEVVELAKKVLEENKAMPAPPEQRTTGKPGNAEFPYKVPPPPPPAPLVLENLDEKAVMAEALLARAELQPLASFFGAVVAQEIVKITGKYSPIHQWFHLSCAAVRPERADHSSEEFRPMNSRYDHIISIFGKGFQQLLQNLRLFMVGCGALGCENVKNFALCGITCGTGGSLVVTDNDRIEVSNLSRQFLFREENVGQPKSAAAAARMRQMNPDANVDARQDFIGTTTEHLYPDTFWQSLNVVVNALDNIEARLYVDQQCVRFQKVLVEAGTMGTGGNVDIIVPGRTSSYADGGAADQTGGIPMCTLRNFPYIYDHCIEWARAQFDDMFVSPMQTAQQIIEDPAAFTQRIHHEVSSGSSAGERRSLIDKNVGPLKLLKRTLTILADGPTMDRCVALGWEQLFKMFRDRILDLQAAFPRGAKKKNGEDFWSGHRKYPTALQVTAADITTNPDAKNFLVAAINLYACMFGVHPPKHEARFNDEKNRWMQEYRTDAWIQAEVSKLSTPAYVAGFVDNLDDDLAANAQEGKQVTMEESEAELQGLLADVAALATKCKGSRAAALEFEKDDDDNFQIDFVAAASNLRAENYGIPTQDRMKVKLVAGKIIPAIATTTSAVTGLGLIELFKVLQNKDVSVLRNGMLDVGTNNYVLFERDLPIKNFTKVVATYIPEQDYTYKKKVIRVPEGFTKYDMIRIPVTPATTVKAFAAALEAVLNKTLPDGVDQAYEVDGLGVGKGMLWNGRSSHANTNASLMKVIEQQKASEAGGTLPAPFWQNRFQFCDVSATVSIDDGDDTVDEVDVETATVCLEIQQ
The test is described as follows: Leishmania donovani Ubiquitin Activating Enzyme (LdE1). In kind it is functional. The note with it: 30 µM.

Test [3] has as its target AMP-activated protein kinase, AMPK (Homo sapiens) (UniProt P54646+O43741+P54619+Q9UGJ0+Q9Y478+Q13131+Q9UGI9). Briefly: AMP-dependent Kinase enzyme assay. An in vitro enzyme assay that detects ADP turnover that is directly proportional to AMPK activity. This uses naive AMPK that is activated during the assay with MK-8722. The note with it: 30 µM. In kind it is functional.

For test [4], the target named is Sialic acid-binding Ig-like lectin 9 (Homo sapiens) (UniProt Q9Y336). The test is described as follows: Hs-Siglec9 ALPHAscreen SOP 20170721. The note with it: 10 µM. In general terms: In Alpha technology, singlet oxygen from a donor bead excites a nearby acceptor bead.
The subject of the next test is Trypanosoma cruzi. The test is described as follows: Trypanosoma cruzi phosphomannomutase and mannose-1-phosphate guanylyltransferase assay. The note with it: 10 µM. In kind it is functional.
Test [5] concerns the target T2, Arginase-2, mitochondrial (Homo sapiens) (UniProt P78540).
T2 sequence (whole entry): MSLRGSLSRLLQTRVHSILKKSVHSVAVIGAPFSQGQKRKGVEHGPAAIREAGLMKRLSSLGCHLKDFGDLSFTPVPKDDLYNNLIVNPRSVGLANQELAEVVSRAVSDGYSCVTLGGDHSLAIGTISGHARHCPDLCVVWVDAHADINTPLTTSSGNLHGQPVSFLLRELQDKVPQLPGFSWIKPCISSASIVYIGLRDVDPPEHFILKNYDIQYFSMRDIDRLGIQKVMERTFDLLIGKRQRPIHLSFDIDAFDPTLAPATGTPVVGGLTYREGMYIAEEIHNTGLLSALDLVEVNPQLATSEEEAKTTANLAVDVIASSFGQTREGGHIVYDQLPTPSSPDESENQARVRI
Briefly: in vitro enzyme assay to detect the production of urea directly proportional to the activity of Arginase II. Note: in the data most compounds retested in dose-response had high values. In kind it is functional. The note with it: 33.3 µM.

Test [6] deals with T3, Proteasome subunit beta (Trypanosoma cruzi) (UniProt O96673).
T3 sequence (whole entry): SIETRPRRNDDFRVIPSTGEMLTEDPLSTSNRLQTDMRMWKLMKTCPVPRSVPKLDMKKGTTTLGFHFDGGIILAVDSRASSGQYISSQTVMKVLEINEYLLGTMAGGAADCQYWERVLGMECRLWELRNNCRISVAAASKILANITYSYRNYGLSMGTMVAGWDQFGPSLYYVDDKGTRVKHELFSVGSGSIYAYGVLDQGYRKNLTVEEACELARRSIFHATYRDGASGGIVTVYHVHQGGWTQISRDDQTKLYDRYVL
The test is described as follows: Trypanosoma cruzi proteasome chymotrypsin-like activity (TcProtChymo) assay. Note: in the data most compounds retested in dose-response had high values. In kind it is functional. The note with it: 9.37 µM.

The next test is filed under the species Homo sapiens. The test is described as follows: To identify inhibition of the IFN signalling (Jak-Stat) pathway via expression of an eGFP reporter gene under the control of an IFN-stimulated response element (ISRE) containing MxA promoter. In kind it is functional. The note with it: 30 µM. In general terms: Reporter assays use an easily measured gene product as a stand-in for the process of interest.

Test [7] has as its target T4, Tyrosyl-tRNA synthetase, putative (Trypanosoma cruzi (strain CL Brener)) (UniProt Q4DSP6).
T4 sequence (whole entry): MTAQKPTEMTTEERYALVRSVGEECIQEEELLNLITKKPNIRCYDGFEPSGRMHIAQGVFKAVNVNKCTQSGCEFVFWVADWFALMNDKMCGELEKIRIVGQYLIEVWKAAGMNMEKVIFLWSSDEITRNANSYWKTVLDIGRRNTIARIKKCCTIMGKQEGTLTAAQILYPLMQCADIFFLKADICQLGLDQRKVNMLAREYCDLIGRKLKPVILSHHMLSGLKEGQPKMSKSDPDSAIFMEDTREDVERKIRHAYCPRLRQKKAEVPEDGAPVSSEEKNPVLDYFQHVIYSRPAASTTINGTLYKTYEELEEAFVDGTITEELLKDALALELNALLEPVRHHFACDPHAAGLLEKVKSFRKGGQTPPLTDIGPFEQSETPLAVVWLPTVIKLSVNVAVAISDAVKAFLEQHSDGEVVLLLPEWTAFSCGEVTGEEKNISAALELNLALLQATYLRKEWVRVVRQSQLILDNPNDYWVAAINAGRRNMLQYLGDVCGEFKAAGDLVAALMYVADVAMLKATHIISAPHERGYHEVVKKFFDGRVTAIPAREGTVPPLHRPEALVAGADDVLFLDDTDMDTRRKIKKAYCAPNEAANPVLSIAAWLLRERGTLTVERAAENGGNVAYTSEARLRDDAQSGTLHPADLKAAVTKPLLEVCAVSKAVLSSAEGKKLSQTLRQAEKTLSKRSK
The test is described as follows: Trypanosoma cruzi tyrosyl tRNA synthetase (TcYRS) _High Tyrosine SOP. Note: in the data most compounds retested in dose-response had high values. In kind it is functional. The note with it: 30 µM.

In test [8] the target is T4, Tyrosyl-tRNA synthetase, putative (Trypanosoma cruzi (strain CL Brener)). Briefly: Trypanosoma cruzi tyrosyl tRNA synthetase (TcYRS) SOP. In kind it is functional. The note with it: 30 µM.
The target of test [9] is Chromo domain-containing protein 1 (Saccharomyces cerevisiae (strain ATCC 204508 / S288c) (Baker's yeast)) (UniProt P32657). The test is described as follows: ScCHD-1 Enzyme Inhibition Assay. Note: in the data most compounds retested in dose-response had high values. In kind it is functional. The note with it: 30 µM.

For some of these results: Results with a measured potency or affinity are listed apart.

Chain of Protein translocase subunit SecA (Escherichia coli (strain K12)) (P10408 whole entry): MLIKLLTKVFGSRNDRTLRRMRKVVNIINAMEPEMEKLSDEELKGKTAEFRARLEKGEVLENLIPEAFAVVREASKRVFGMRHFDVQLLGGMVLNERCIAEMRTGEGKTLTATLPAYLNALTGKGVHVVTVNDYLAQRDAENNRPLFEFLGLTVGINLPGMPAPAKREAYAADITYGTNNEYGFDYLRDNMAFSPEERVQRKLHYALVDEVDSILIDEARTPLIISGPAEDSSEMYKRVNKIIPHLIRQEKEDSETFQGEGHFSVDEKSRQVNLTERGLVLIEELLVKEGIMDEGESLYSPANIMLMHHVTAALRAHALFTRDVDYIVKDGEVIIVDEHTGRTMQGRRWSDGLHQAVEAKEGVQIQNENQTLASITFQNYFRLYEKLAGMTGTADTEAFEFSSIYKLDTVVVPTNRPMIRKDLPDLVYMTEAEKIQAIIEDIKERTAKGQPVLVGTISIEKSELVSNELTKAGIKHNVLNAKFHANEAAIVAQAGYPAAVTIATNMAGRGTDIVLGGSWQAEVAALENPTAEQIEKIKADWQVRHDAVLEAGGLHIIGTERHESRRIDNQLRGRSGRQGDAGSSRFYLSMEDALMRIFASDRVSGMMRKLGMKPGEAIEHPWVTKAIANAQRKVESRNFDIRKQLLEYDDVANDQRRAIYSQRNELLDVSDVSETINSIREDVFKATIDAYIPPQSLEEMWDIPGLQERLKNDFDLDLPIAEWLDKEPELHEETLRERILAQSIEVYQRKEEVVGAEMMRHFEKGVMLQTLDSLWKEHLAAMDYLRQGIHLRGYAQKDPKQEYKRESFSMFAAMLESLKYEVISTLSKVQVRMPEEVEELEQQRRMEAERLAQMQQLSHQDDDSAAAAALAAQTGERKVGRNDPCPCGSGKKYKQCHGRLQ
Chain of Sialic acid-binding Ig-like lectin 9 (Homo sapiens) (Q9Y336 whole entry): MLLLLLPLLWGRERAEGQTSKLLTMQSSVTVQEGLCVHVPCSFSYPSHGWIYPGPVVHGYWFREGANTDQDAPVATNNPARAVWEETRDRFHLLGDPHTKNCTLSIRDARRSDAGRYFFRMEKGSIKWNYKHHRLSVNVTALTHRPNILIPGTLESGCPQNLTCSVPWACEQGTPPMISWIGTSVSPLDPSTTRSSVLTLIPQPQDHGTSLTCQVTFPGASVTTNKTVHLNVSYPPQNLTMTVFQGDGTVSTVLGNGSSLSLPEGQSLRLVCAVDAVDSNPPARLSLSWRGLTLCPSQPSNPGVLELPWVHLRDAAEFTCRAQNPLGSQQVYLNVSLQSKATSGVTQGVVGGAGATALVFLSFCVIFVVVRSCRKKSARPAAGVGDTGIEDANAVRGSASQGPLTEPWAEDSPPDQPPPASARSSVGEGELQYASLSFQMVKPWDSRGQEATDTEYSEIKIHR
Chain of Chromo domain-containing protein 1 (Saccharomyces cerevisiae (strain ATCC 204508 / S288c) (Baker's yeast)) (P32657 whole entry, the tested form may be a part): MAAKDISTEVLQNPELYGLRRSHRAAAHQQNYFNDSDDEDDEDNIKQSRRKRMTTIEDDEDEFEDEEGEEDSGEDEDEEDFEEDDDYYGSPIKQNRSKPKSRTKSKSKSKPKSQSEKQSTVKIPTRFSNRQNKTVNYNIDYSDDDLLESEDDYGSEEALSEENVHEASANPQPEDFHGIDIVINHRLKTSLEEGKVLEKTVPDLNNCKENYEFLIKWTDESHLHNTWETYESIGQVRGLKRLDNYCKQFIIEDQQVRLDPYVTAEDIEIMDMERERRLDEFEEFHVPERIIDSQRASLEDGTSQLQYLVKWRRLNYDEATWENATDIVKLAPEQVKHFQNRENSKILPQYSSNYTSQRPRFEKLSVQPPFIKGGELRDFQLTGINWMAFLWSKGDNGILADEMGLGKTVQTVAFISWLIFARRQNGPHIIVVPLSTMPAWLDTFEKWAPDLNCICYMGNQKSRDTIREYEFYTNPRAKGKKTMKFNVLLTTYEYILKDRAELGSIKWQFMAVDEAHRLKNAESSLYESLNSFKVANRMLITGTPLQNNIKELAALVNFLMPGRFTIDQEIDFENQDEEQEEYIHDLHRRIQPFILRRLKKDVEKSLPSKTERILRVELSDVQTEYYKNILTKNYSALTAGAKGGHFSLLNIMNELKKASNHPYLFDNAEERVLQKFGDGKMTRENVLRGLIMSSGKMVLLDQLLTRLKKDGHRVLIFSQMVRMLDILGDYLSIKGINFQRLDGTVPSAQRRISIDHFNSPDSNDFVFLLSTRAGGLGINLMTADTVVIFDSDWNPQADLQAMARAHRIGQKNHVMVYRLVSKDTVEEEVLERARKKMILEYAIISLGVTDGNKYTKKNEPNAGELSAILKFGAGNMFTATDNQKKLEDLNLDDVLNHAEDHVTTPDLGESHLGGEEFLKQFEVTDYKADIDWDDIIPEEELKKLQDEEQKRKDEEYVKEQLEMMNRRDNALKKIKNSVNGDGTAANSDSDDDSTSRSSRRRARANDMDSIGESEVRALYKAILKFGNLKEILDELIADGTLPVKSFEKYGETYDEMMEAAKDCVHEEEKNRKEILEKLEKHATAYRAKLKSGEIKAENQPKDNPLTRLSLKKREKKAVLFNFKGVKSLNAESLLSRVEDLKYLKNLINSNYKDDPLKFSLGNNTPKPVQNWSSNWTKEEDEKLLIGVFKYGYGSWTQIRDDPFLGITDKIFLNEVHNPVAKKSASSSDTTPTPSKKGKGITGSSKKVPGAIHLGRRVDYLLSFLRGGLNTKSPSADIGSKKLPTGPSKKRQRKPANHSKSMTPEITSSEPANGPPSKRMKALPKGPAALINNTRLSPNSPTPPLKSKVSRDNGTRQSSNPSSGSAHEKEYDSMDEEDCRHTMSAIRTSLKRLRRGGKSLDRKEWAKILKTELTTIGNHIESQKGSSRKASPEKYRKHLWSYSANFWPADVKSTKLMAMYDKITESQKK

For the compound `COc1cccc(S(=O)(=O)NC(=O)COC2CCCC2)c1`, the Percent Effect is -1.91% in test [1]; 20.8% in test [2]; 2.89% in [3]; 10.4% in test [4]; 2.06% with Trypanosoma cruzi; 2.85% in test [5]. For the same compound, the Percent Effect is 10.6% in test [6]; 3.15% in the test listed under Homo sapiens; 8.74% in [7]; 24.4% in [8]; -6.86% in test [9].

As to `Cc1cc(C)n(C2CN(CC(=O)NC3CCOCC3)C2)n1`, the Percent Effect is -6.74% in test [1]; 6.33% in test [2]; 6.98% in [3]; 1.96% in test [4]; -1.33% with Trypanosoma cruzi; -1.94% in test [5]. Also, the Percent Effect was 9.26% in test [6]; 10.4% in the test listed under Homo sapiens; 8.33% in [7]; 15.2% in [8]; -15% in test [9].

For the compound `COCC1Cn2nnc(-c3cnn(C)c3)c2CN1Cc1ccco1` (stereo not drawn), the Percent Effect in test [1] was -2.03%; in test [2], 2.7%; in test [3], -7.24%; in test [4], 5.87%; in the test on Trypanosoma cruzi it was 1.37%; in [5], 23.8%. Further, the Percent Effect in test [6] was 9.72%; in the test listed under Homo sapiens, -17.4%; in [7] it was 11.9%; in test [8], 15.8%; in [9], -5.92%.

`COCCN1C(=O)CC(N2CCN(c3ccc(OC)cc3)CC2)C1=O` (stereo not drawn): the Percent Effect worked out at 1.03% in test [1]; 6.94% in [2]; 1.7% in [3]; 4.19% in [4]; 4.37% with Trypanosoma cruzi; 13.7% in test [5]. In addition, the Percent Effect in test [6] is 16.8%; in the test filed under Homo sapiens, -7.93%; in [7] it was 8.42%; in test [8], 15.4%; in test [9] it was -3.31%.

`CC(CNC(=O)Nc1cn[nH]c1)N1CCc2ccccc2C1` (stereo not drawn): the Percent Effect in test [1] is -4.87%; in test [2], 15.6%; in [3] it was -4.05%; in test [4], -3.09%; in the test on Trypanosoma cruzi, -1.67%; in test [5], 0.632%. Moreover, the Percent Effect in test [6] is 14.2%; in the test filed under Homo sapiens, 12.5%; in [7], 9.52%; in test [8], 21.2%; in test [9], -18%.

On to `CSC(C)(C)CNC(=O)NC1CCSCC1`, for which the Percent Effect is -4.83% in [1]; 13.3% in test [2]; -5.19% in test [3]; 18.2% in test [4]; 8.47% with Trypanosoma cruzi; 5.73% in [5]. Besides, the Percent Effect in [6] is 6.63%; in the test filed under Homo sapiens it was 4.48%; in [7], 0.546%; in [8], 11.1%; in [9] it was -6.59%.

Take `Cc1ncoc1C(=O)N1C[C@H]2CCC[C@@]2(COCC2CCOCC2)C1`: the Percent Effect in test [1] is -3.5%; in [2], 0%; in [3], 4.71%; in [4], -0.295%; in the test with Trypanosoma cruzi, 1.66%; in [5], 1.59%. Also, the Percent Effect in test [6] is 22.3%; in the test listed under Homo sapiens it was -6.69%; in test [7], 2.16%; in [8] it was 7.69%; in test [9] it was 5.48%.

With `CC(NC(=O)NCc1ccc(Cl)cc1)c1ccccn1` (stereo not drawn), the Percent Effect is -1.55% in [1]; 1.27% in [2]; 3.12% in [3]; 3.62% in test [4]; 5.23% with Trypanosoma cruzi; -6.24% in test [5]. In addition, the Percent Effect is 12% in test [6]; 12.2% in the test listed under Homo sapiens; 2.08% in [7]; 0% in test [8]; -24.6% in test [9].
